Reference: PubChem BioAssay (NCATS)
Results filed as inconclusive are left out. The source made the active and inactive calls. Unless noted, calls follow the shape of the dose curve; as a rule, active = well fitted curve in the direction sought with a large enough effect; inconclusive = small, poorly fitted or top-dose-only effect, or another doubt; inactive = no such curve, though single readings can be large; an effect the other way counts as inactive or inconclusive.

Experiments:
[1] = Cell Viability - LYMP2-005 (AID 967);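 also: series mostly up to about 92 µM; plate controls were DMSO only for no effect and 92 µM tetraoctylammonium bromide control for full effect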
Method in brief: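 Luciferase-based ATP quantitation served as the viability measure in human lymphoblastoid LYMP2-005 cells exposed to test compounds for 24 h at 37 C in complete culture medium. Potency (AC50) was obtained by fitting concentration-response curves with the Hill equation.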

[2] = Cell Viability - LYMP2-009 (AID 968);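 also: series mostly up to about 92 µM; 0% = DMSO alone and the full-kill end = tetraoctylammonium bromide at 92 µM; nearly all actives have a fitted effect of over 55% in size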
[3] = Cell Viability - LYMP2-011 (AID 969);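 also: 0% = DMSO only and full inhibition = 92 µM tetraoctylammonium bromide; nearly all actives have a fitted effect of over 60% in size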
Method in brief: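 Luminescent ATP read-out (CellTiter-Glo, 30 min RT) after 24 hr compound exposure at 37 C in human lymphoblastoid cells, 2500 cells/well. Decreasing ATP indicates cytotoxicity; AC50 from standard Hill fit.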

[4] = Cell Viability - LYMP2-013 (AID 970);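 also: series mostly up to about 92 µM; 0% = DMSO only and full inhibition = tetraoctylammonium bromide control; nearly all actives have a fitted effect of over 55% in size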
Method in brief: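 CellTiter-Glo luminescence (cellular ATP) read after 30 min at RT. Cells: human lymphoblastoid line, 2500/well, 24 hr compound exposure at 37 C. Tetraoctylammonium bromide positive control; AC50 via standard Hill fit of qHTS titrations.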

[5] = Cell Viability - LYMP2-015 (AID 971);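 also: 0% = DMSO only and full effect = 92 µM tetraoctylammonium bromide; nearly all actives have a fitted effect of over 55% in size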
Method in brief: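 qHTS cytotoxicity: 2500 cells/well, 5 hr 37 C, compound 24 hr 37 C, CellTiter-Glo 30 min RT, luminescence. Loss of ATP = toxicity; AC50 via standard Hill fit.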

[6] = Cell Viability - LYMP2-017 (AID 972); also: series mostly up to about 92 µM; % is scaled to controls: 0 for no effect and ±100 for the full control effect; nearly all actives have a fitted effect of over 55% in size
Method in brief: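 Luminescent ATP read-out (CellTiter-Glo, 30 min RT) reports viable cell number. Cells: human lymphoblastoid line, 2500 per well, 5 hr preincubation, 24 hr compound exposure at 37 C. AC50 is derived from qHTS concentration-response data using the standard Hill model.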

[7] = Cell Viability - LYMP2-019 (AID 973)
Method in brief: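 qHTS, 1536-well; 2500 cells/well; 5 hr pre-incubation, 24 hr compound exposure, 37 C; CellTiter-Glo added, 30 min RT; luminescence read; AC50 via standard Hill equation.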

[8] = Cell Viability - LYMP2-021 (AID 974)
Method in brief: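 ATP luminescence (CellTiter-Glo, 30 min RT) after 24 h compound exposure at 37 C; 2500 human lymphoblastoid cells/well, 5 h settle beforehand. Cytotoxicity = concentration-dependent ATP drop, AC50 by Hill fit.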

[9] = Cell Viability - LYMP2-023 (AID 975)
Method in brief: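 CellTiter-Glo luminescence after 30 min at room temperature; decrease in intracellular ATP reflects toxicity. Cells: human lymphoblastoid line, 2500/well, 24 hr compound exposure at 37 C. AC50 fitted to standard Hill equation from concentration-response.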

[10] = Cell Viability - LYMP2-025 (AID 976);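 also: series mostly up to about 92 µM; plate controls were DMSO only for no effect and tetraoctylammonium bromide control for full effect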
Method in brief: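 CellTiter-Glo luminescence (cellular ATP) after 24 h compound exposure at 37 C; LYMP2-025 human lymphoblastoid cells, 2500/well, complete medium. Tetraoctylammonium bromide positive control. AC50 by Hill equation fit of qHTS concentration-response.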

[11] = Cell Viability - LYMP2-002 (AID 977);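 also: series mostly up to about 92 µM; plate controls were DMSO only for no effect and 92 µM tetraoctylammonium bromide for full effect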
Method in brief: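 Human lymphoblastoid cells (2500/well) in complete medium were preincubated 5 hr at 37 C, then exposed to compounds for 24 hr at 37 C. Intracellular ATP was read by CellTiter-Glo luminescence; AC50 came from Hill-equation concentration-response fits.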

[12] = Cell Viability - LYMP2-006 (AID 978); also: series mostly up to about 92 µM; % is scaled to controls: 0 for no effect and ±100 for the full control effect; nearly all actives have a fitted effect of over 60% in size
Method in brief: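 In this cytotoxicity screen, the human lymphoblastoid line grew in complete medium with test compounds for 24 hr at 37 C. Cellular ATP served as the viability signal.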

[13] = Cell Viability - LYMP2-007 (AID 979);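 also: cells exposed to compound for 24 h before reading; 0% = DMSO only and the negative end = 92 µM tetraoctylammonium bromide; nearly all actives have a fitted effect of over 60% in size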
Method in brief: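 qHTS cytotoxicity: 2500 cells/well, 5 hr 37 C settle, compound 24 hr 37 C, CellTiter-Glo 30 min RT, luminescence. Decrease in ATP = toxicity. AC50 by standard Hill equation; tetraoctylammonium bromide positive control.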

[14] = Cell Viability - LYMP2-008 (AID 980); also: % is scaled to controls: 0 for no effect and ±100 for the full control effect; nearly all actives have a fitted effect of over 60% in size
Method in brief: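 Luminescent ATP read-out (CellTiter-Glo, 30 min RT) after 24 hr compound exposure at 37 C of human lymphoblastoid cells in complete medium. Decrease in ATP taken as cytotoxicity; AC50 derived by standard Hill fit of qHTS concentration-response data.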

[15] = Cell Viability - LYMP2-010 (AID 981)
Method in brief: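 qHTS cytotoxicity, 1536-well: 2500 cells/well, 5 hr settle, 24 hr compound at 37 C, CellTiter-Glo 30 min RT, luminescence read. Decrease in ATP = toxicity; AC50 via standard Hill equation. Positive control tetraoctylammonium bromide.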

[16] = Cell Viability - LYMP2-012 (AID 982)
[17] = Cell Viability - LYMP2-014 (AID 983);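 also: series mostly up to about 92 µM; plate controls were DMSO only for no effect and 92 µM tetraoctylammonium bromide for full effect; nearly all actives have a fitted effect of over 50% in size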
Method in brief: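 2500 cells/well, 5 hr 37 C; cpd 24 hr 37 C, complete medium; CellTiter-Glo 30 min RT, luminescence; ATP loss = toxicity; AC50 via Hill eqn; tetraoctylammonium bromide positive control.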

[18] = Cell Viability - LYMP2-016 (AID 984)
Method in brief: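 Concentration-dependent ATP depletion measured in LYMP2-016 lymphoblastoid cells, 24 h, 37 C; luciferase-based luminescent detection; Hill-equation AC50.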

[19] = Cell Viability - LYMP2-018 (AID 985);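 also: plate controls were DMSO only for no effect and tetraoctylammonium bromide at 92 µM for full effect; nearly all actives have a fitted effect of over 50% in size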
Method in brief: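 2500 cells/well; 5 hr 37 C; cmpd 24 hr 37 C, complete medium; CellTiter-Glo 30 min RT; luminescence. Tetraoctylammonium bromide positive control. AC50 via Hill fit.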

[20] = Cell Viability - LYMP2-020 (AID 986)
Method in brief: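 qHTS, 2500 cells/well; 5 hr then 24 hr compound exposure, 37 C; CellTiter-Glo luminescence after 30 min RT; ATP decrease taken as cytotoxicity; AC50 via Hill equation; tetraoctylammonium bromide positive control.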

[21] = Cell Viability - LYMP2-022 (AID 987)
Method in brief: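 Luminescent ATP read-out (CellTiter-Glo, 30 min, RT) after 24 hr, 37 C compound exposure of 2500 human lymphoblastoid cells/well in complete medium. Cytotoxicity taken as concentration-dependent ATP loss; AC50 from standard Hill equation.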

[22] = Cell Viability - LYMP2-024 (AID 988)
Method in brief: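 ATP-based luminescence (CellTiter-Glo, 30 min RT) after 24 h compound exposure at 37 C of 2500 lymphoblastoid cells/well; decrease in ATP taken as cytotoxicity. qHTS concentration-response fitted to standard Hill equation for AC50.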

[23] = Cell Viability - LYMP2-026 (AID 989); also: % is scaled to controls: 0 for no effect and ±100 for the full control effect; nearly all actives have a fitted effect of over 50% in size
Method in brief: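 qHTS cytotoxicity: 2500 cells/well, 5 hr 37 C, compound 24 hr 37 C, CellTiter-Glo 30 min RT, luminescence. Tetraoctylammonium bromide positive control. AC50 via standard Hill fit.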

[24] = Cell Viability - LYMP1-002 - Assay at 24 hr (AID 993); also: % is scaled to controls: 0 for no effect and ±100 for the full control effect
Method in brief: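 CellTiter-Glo luminescence (intracellular ATP) after 24 h compound exposure, 37 C, in LYMP1-002 human lymphoblastoid cells; decreased ATP taken as cytotoxicity. AC50 from standard Hill fit of concentration-response curves.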

[25] = Cell Viability - LYMP1-002 - Assay at 40 hr (AID 994)
Method in brief: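 qHTS cytotoxicity; 2500 cells/well, 5 hr 37 C settle, compound 40 hr 37 C. CellTiter-Glo, 30 min RT, luminescence (ATP). Concentration-response, Hill fit → AC50. Pos. ctrl tetraoctylammonium bromide.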

[26] = qHTS Assay for Identification of Small Molecule Inducers of Hypoxia Response (AID 2120; active = well fitted curve in the direction sought with a large enough effect in the signal ratio, with a control signal flat, not every such curve was filed as active; the % refers to the signal ratio; also: 0% is about no effect)
Method in brief: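 Read-out: CCF4 FRET emission ratio 460nm/530nm (excitation 405nm), converted to %Activity, with AC50 fitted across a compound titration. ME-180 cells carried an HRE-driven beta-lactamase reporter; compound exposure 17 h, 37 degrees C.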

[27] = biological target: Bile acid receptor (Homo sapiens) (UniProt Q96RI1); test: qHTS assay for small molecule antagonists of farnesoid X receptor signaling (AID 588526; calls by dose curve; also: % is scaled to controls: 0 for no effect and ±100 for the full control effect)
Chain of Bile acid receptor (Homo sapiens) (Q96RI1 whole entry, looked up): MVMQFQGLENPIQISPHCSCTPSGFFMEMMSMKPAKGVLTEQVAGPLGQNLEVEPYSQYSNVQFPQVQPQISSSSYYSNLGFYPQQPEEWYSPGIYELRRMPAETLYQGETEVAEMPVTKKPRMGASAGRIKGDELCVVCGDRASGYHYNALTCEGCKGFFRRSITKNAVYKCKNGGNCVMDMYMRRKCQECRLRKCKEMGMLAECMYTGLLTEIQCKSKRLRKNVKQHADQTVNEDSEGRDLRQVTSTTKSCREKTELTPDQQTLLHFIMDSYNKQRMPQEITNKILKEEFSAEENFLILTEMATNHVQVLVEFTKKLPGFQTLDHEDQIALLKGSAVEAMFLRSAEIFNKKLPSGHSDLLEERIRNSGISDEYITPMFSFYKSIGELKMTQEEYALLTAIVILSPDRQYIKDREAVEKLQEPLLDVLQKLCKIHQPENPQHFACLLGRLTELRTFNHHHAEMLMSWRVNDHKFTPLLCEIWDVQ
Method in brief: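 Beta-lactamase reporter antagonist mode: HEK293T FXR-UAS-bla cells, titrated compound, CDCA stimulation, 16 h 37 C, CCF4 dye 2 h RT. Data normalized to CDCA 50 uM and DMSO; Hill-fit IC50.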

[28] = biological target: Glucocorticoid receptor (Homo sapiens) (UniProt P04150); test: qHTS assay for small molecule antagonists of glucocorticoid receptor signaling (AID 588533; active = well fitted inhibition curve with a large enough effect in the signal ratio, with a control signal flat, not every such curve was filed as active; the % refers to the signal ratio;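 also: cells stimulated with 2 nM dexamethasone as agonist; % is scaled to controls: 0 for no effect and ±100 for the full control effect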)
Chain of Glucocorticoid receptor (Homo sapiens) (P04150 whole entry, looked up): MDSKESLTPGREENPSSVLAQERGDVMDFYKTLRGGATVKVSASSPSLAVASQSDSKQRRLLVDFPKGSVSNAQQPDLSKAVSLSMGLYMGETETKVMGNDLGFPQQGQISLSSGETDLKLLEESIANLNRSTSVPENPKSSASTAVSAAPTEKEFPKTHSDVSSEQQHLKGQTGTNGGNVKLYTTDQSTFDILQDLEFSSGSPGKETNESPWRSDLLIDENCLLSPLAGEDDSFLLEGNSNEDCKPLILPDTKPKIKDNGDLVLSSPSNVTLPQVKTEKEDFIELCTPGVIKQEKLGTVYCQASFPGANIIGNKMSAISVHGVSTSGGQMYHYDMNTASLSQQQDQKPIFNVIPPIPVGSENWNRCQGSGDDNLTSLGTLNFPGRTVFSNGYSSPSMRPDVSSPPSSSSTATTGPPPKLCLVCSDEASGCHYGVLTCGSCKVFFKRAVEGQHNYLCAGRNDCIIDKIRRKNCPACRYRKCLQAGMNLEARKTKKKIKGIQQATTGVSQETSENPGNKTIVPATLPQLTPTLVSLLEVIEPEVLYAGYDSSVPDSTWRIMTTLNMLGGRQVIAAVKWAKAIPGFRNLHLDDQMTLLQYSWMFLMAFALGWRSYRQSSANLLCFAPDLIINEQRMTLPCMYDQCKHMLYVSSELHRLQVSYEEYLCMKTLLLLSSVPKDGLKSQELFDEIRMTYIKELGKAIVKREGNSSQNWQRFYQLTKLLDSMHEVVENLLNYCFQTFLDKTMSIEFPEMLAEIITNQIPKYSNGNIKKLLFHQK
Method in brief: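 Antagonist-mode qHTS: compound titrations added to GRE-bla HeLa cells, then dexamethasone 2 nM final; 18 h, 37 C. CCF4 FRET fluorescence normalized to dexamethasone and DMSO; IC50 from Hill fit.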

[29] = biological target: Retinoic acid receptor RXR-alpha (Homo sapiens) (UniProt P19793); test: qHTS assay for small molecule antagonists of retinoid X receptor alpha signaling (AID 588546; active = well fitted inhibition curve with a large enough effect in the signal ratio, with a control signal flat, not every such curve was filed as active; the % refers to the signal ratio;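 also: cells stimulated with 9-cis-retinoic acid as agonist; % is scaled to controls: 0 for no effect and ±100 for the full control effect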); details: HEK293T RXRa-UAS-bla, beta-lactamase ratio, antagonist mode
Chain of Retinoic acid receptor RXR-alpha (Homo sapiens) (P19793 whole entry, looked up): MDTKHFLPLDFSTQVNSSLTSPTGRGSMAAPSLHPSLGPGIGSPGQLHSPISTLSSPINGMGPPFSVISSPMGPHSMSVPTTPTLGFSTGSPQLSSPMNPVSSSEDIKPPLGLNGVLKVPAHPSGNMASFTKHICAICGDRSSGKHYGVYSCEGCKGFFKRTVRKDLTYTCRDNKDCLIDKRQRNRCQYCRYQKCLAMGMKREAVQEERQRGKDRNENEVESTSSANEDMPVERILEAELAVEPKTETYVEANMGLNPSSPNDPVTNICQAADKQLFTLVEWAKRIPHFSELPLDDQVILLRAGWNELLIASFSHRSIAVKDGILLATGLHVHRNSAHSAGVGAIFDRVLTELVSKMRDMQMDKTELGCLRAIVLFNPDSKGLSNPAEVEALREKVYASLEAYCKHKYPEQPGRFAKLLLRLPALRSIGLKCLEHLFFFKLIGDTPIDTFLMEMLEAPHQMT
Method in brief: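 Beta-lactamase reporter inhibition, read as CCF4 fluorescence ratio (ex 405, em 460/530 nm) after 2 h at RT. HEK293T UAS-bla cells, 2500/well, were stimulated with 9-cis-RA at 500 or 100 nM final alongside test compound for 18 h at 37 C.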

[30] = qHTS assay for small molecule disruptors of the mitochondrial membrane potential - 1 hr assay (AID 651754; calls by dose curve; also: % is scaled to controls: 0 for no effect and ±100 for the full control effect; nearly all actives have a fitted effect of over 35% in size)
Method in brief: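 Read-out: dye fluorescence at 490 nm ex/535 nm em (monomers) and 540 nm ex/590 nm em (aggregates) in HepG2 cells. Compound exposure 1 hr at 37C, followed by 30 min dye loading.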

[31] = biological target: Nuclear receptor ROR-gamma (Homo sapiens) (UniProt P51449); test: qHTS assay for small molecule antagonists of the retinoid-related orphan receptor gamma (ROR-gamma) signaling pathway (AID 651802)
Chain of Nuclear receptor ROR-gamma (Homo sapiens) (P51449 whole entry, looked up): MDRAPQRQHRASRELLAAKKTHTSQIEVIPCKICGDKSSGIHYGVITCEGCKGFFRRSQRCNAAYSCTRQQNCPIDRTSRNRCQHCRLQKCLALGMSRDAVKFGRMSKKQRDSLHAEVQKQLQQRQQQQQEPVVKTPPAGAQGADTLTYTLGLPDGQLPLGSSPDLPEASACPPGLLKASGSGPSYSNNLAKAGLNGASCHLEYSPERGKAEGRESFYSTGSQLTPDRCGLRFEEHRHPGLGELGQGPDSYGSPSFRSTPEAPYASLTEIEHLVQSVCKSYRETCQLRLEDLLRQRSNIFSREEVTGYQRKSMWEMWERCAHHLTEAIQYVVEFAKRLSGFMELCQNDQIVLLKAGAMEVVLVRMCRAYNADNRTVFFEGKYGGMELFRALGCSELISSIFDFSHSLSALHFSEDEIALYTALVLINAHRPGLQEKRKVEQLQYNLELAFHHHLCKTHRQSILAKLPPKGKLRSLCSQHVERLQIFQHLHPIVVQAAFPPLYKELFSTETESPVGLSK
Method in brief: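 Luciferase read-out: ONE-Glo luminescence after 30 min at room temperature, following 16hr doxycycline induction at 37C, 5% CO2 of CHO cells with TET-inducible ROR and RORE-LUC reporter; decreased luminescence = reduced reporter activity.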

[32] = qHTS assay for small molecule antagonists of the retinoid-related orphan receptor gamma (ROR-gamma) signaling pathway - cell viability counter screen (AID 720652; active = well fitted curve in the direction sought with a large enough effect in the repeat runs; an effect the other way counts as inactive or inconclusive)
Method in brief: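 CHO RORE-LUC/TET-ROR line, 1,000 cells/well, 37 C 5% CO2 5 hr; cpd or DMSO + doxycycline induction, 16 hr. CellTiter-Glo, 30 min RT, luminescence = ATP content.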

O=C(/C=C/c1ccc(O)c(O)c1)O[C@@H](C(=O)O)[C@@H](OC(=O)/C=C/c1ccc(O)c(O)c1)C(=O)O
inactive: Potency [1] | Potency [2] | Potency [3] | Potency [4] | Potency [5] | Potency [6] | Potency [7] | Potency [8] | Potency [9] | Potency [10] | Potency [11] | Potency [12] | Potency [13] | Potency [14] | Potency [15] | Potency [16] | Potency [17] | Potency [18] | Potency [19] | Potency [20] | Potency [21] | Potency [22] | Potency [23] | Potency [24] | Potency [25] | outcome [26] | outcome [27] | Potency [28] | max response [29] 13% | Potency [30] | Potency [31] | Potency [32]
